Molecules are shown by their SMILES. This is one part of the list. Values without a mark were called inactive. Activity calls are given as the source filed them.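 The calls were made as follows: active = fluorescence interference ratio at or above 1.2, signal boosting, or at or below 0.8, signal quenching; inactive = ratio between 0.8 and 1.2.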

This assay in a line: signal quenchers or enhancers, Cy5-oligo/SSB – biochemical, E. coli SSB, selected ChemBridge compounds, artefact control for HCV NS3 helicase inhibitor project (AID 720487).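 Also: ratio of compound well signal to mean negative control signal so 1 means no effect.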 The note with it: Cy5-dT15/E. coli SSB fluorescence interference; at 100 µM; actives lie on both sides.
Take `CC(C)(C)N1C(=O)NC(=O)C(=Cc2cccs2)C1=O`: the fluorescence interference ratio is 0.954.
The value for `COc1ccc(N2C(=O)C=CC2=O)c([N+](=O)[O-])c1` was 1; that for `CCOc1ccc(C=C2C(=O)NC(=O)NC2=O)cc1Cl` was 0.963; that for `Cc1ccc(C(=O)NCCNc2ccc([N+](=O)[O-])cc2)cc1` was 0.915.
Regarding `Cc1ccc(C(=O)C[n+]2cc(-c3ccccc3)n3c2CCCCC3)cc1`, the fluorescence interference ratio was 1.01.
The value for `COc1ccc(C(=O)Oc2ccc3oc(=O)cc(C)c3c2)cc1OC` was 0.977.
The value for `C=CCN1C(=O)/C(=C\c2cc(OC)c(O)c([N+](=O)[O-])c2)C(=O)NC1=S` was 0.902; that for `CCN(CC)c1ccc(C=C2C(=O)N(C)C(=O)N(C)C2=O)c(O)c1` was 1.15; that for `CCN(CC)c1ccc(NC(=O)/C(=C\c2ccccc2)NC(C)=O)cc1` was 1.22 (active).
The value for `COc1cc(/C(O)=C(\C#N)c2nc3ccccc3n2C)cc(OC)c1OC` was 0.913; that for `O=c1c2c(nc3cc(-c4cccc(F)c4)[nH]n13)CCS2` was 0.862.
Turning to `COc1cc(C=C2C(=O)NC(=O)NC2=O)ccc1OCCOc1ccc([N+](=O)[O-])cc1`, the fluorescence interference ratio was 0.897.
For the molecule `O=C1NC(=O)C(=Cc2cc([N+](=O)[O-])cc(Br)c2O)C(=O)N1`, the fluorescence interference ratio is 0.896.
For `O=C(NC(=S)Nc1ccc(-c2nc3cc(Cl)ccc3o2)cc1)c1ccco1`, the fluorescence interference ratio was 0.991.
Consider `N#Cc1c(N)nc2sc(C(=O)Nc3ccccc3)c(N)c2c1-c1ccco1`, for which the fluorescence interference ratio was 1.02.

For the origin of these results see PubChem BioAssay AID720487 (Milwaukee Institute for Drug Discovery, 2013).
